# Sampled rows, rich in hits. Any-hit rate of the full collection: about 1.8%.
# GSTO1 counter = inhibitors of recombinant GSTO1, primary screen, counter-screen for RBBP9 inhibitor project, biochemical, fluorescence polarization; inhibition, % at 5.96 µM; activity-based probe fluorescence polarization; AID 1974, 2009; 1.1% of 300,000 active; Glutathione S-transferase omega-1 (Homo sapiens), P78417;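 active = inhibition above the campaign mean inhibition plus 3 SD, cut at about 35% in these data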;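 note: 0% = GSTO1-1 with DMSO and 100% = wells lacking GSTO1-1 enzyme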
# LYPLA1 inh = LYPLA1 inhibitors, primary screen, counter-screen for PME1 inhibitor project, biochemical, fluorescence polarization, FP-Rh probe ABPP. Acyl-protein thioesterase 1 (Homo sapiens), O75608. recombinant LYPLA1. inhibition, % at 5.9 µM. 0.16% of 320,000 active. AID 2174, 2009;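 active = inhibition above the mean of all tested compounds plus 3 SD, set per campaign, cut at about 14% in these data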;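 note: inhibitors block serine hydrolase probe labeling of LYPLA1 so polarization falls; 0% = enzyme with DMSO and 100% = wells lacking LYPLA1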
# Target sequence (O75608 whole entry, looked up): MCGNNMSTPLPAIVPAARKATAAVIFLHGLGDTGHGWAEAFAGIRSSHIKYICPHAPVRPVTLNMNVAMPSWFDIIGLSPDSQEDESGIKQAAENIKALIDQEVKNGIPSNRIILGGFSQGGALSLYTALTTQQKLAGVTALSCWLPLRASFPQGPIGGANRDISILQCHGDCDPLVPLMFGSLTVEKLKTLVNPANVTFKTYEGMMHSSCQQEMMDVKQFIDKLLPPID
# PME-1 primary = PME-1 inhibitors via competitive probe labeling, primary screen, biochemical, fluorescence polarization, FP-Rh probe, HTS; Protein phosphatase methylesterase 1 (Homo sapiens), Q9Y570; recombinant PME-1; inhibition, % at 5.9 µM; 0.53% of 320,000 active; AID 2130, 2009;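 active = inhibition above the campaign mean of all compounds plus 3 SD, cut at about 26% in these data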;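 note: competitive labeling of PME-1 active site by serine hydrolase directed probe; 0% = PME-1 with DMSO and 100% = wells lacking PME-1 enzyme; inhibitors block probe labeling so polarization falls and inhibition rises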
# Target sequence (Q9Y570 whole entry, looked up): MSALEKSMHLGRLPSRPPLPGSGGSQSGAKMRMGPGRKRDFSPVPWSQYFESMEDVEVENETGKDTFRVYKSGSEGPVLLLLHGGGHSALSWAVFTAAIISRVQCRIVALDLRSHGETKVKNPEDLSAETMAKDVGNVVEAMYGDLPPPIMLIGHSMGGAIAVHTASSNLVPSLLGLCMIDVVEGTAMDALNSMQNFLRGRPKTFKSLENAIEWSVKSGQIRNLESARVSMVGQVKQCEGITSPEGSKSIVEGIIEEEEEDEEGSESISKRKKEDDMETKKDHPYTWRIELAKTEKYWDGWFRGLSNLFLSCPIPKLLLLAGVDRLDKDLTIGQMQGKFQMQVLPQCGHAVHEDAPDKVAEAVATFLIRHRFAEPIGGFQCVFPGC
# LYPLA2 counter = LYPLA2 inhibitors, primary screen, counter-screen for PME1 inhibitor project, biochemical, fluorescence polarization, FP-Rh probe ABPP | recombinant LYPLA2 | inhibition, % at 5.9 µM | 0.38% of 320,000 active | AID 2177, 2009;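 active = inhibition above the screen-wide mean plus 3 SD, limit set per campaign, cut at about 26% in these data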;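 note: 0% = LYPLA2 with DMSO and 100% = wells lacking LYPLA2 enzyme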
# Fam108B inh = mouse Fam108B serine hydrolase inhibitors, primary screen, counter-screen for RBBP9 inhibitor project, biochemical, fluorescence polarization; recombinant Fam108B, FP-Rh probe fluorescence polarization; inhibition, % at 9.51 µM; 0.33% of 300,000 active;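 active = inhibition above the screen mean inhibition plus 3 SD, computed separately per campaign, cut at about 18% in these data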;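 note: inhibitors lower polarization as less probe binds the enzyme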
# PAD4 FP inh = human PAD4 inhibitors, primary screen, biochemical, fluorescence polarization, 1536-well format; recombinant PAD4, RCA probe fluorescence polarization; inhibition, % at 6.36 µM; Protein-arginine deiminase type-4 (Homo sapiens), Q9UM07; 0.41% of 330,000 active;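 active = percent inhibition above a cutoff equal to the mean of all tested compounds plus 3 SD, cut at about 15% in these data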;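 note: 0% = PAD4 with RCA probe and DMSO and 100% = probe without PAD4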
# LYPLA2 confirm = LYPLA2 inhibitors, retest, confirmation, counter-screen for PME1 inhibitor project, biochemical, fluorescence polarization, FP-Rh probe ABPP; shares compounds with LYPLA2 counter; recombinant LYPLA2; inhibition, % at 5.9 µM; 72% of 1,100 active;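 active = mean inhibition across replicates above the hit cutoff set in the primary screen, cut at about 26% in these data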;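 note: blocked labeling of the enzyme by serine hydrolase FP-Rh probe lowers polarization; 0% = enzyme with DMSO and 100% = wells lacking LYPLA2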
# LYPLA2 ABPP = LYPLA2 inhibitors in proteome, late-stage follow-up, gel-based competitive ABPP, fluorescence, assay provider. rhLYPLA2 in mouse brain proteome, gel ABPP FP-Rh. shares compounds with LYPLA2 counter. 30% of 150 active. AID 652029, 2013. inhibition, % at 20 µM;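 active = inhibition of LYPLA2 enzyme probe labeling above about 50%, limit read from the data; inactive = inhibition below that limit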;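 note: loss of FP-Rh probe labeling of the LYPLA2 gel band measured as band density; 0% = DMSO only control band and 100% = blank gel background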
# An asterisk follows results filed as active; . = no result given.
SMILES,GSTO1 counter,LYPLA1 inh,PME-1 primary,LYPLA2 counter,Fam108B inh,PAD4 FP inh,LYPLA2 confirm,others
O=C(N/N=C/c1cccs1)c1cncc(Br)c1,8,1,-1,1,1,-4,.,
c1ccc2[nH]c(CSc3ncnc4c3oc3ccccc34)nc2c1,1,-1,-28,-4,-4,-5,.,
COC(=O)c1ccc(CNC(=O)c2cc(COc3cncc(Cl)c3)on2)cc1,5,1,7,35*,1,-4,35*,
O=C(c1cccc(Br)c1)N1CCN(c2cnn(-c3ccccc3)c(=O)c2Cl)CC1,10,6,4,28*,2,-3,15,
COc1cccc(-c2nc3ccc(C(=O)N4CCCC(O)C4)cc3o2)c1 (stereo not given),-1,4,5,0,-3,-7,.,
O=C(CSc1n[nH]c(=O)n1C1CC1)NCc1ccccc1,2,-1,-4,9,3,-4,.,
Cn1cc(C[C@H](NC(=O)OC(C)(C)C)C(=O)N[C@@H](CO)Cc2ccccc2)c2ccccc21,7,-1,0,1,-1,-4,.,
O=[N+]([O-])c1cnccc1Nc1cccc(F)c1,8,0,-8,-4,-3,-2,.,
COc1ccc(CCN2C(=O)CC(NNc3ccc([N+](=O)[O-])cc3)C2=O)cc1OC (stereo not given),-4,1,5,51*,-2,0,54*,LYPLA2 ABPP=17
CCOC(=O)C1=C(C)Nc2ccccc2N/C1=N\S(=O)(=O)c1ccc(Cl)cc1,.,-4,2,2,.,-1,.,
O=C(COc1ccccc1[N+](=O)[O-])Nc1ccc(N2CCN(C(=O)c3cccs3)CC2)cc1,-1,10,7,46*,4,-2,48*,
Cc1ccc(Cl)cc1N1CCN(C(=O)CCCn2c(=O)c3cccn3c3cccnc32)CC1,1,7,3,38*,-10,5,34*,
O=C(N/N=C/c1cccc(Oc2ccc([N+](=O)[O-])cc2[N+](=O)[O-])c1)c1cncc(Br)c1,6,-2,16,45*,16,5,39*,
c1ccc(N2CCN(Cc3ccnc4ccccc34)CC2)cc1,-3,1,9,10,1,-3,.,
O=[N+]([O-])c1ccccc1/C=C\C=N\N1CCN(c2ccccc2)CC1,6,10,-4,40*,1,-5,36*,
COc1ccc(N2CCN(C(=O)c3cc4cc(Cl)ccc4[nH]3)CC2)cc1,7,5,0,37*,8,5,50*,
Cc1cccc(NC(=O)CN2C(=O)S/C(=C\c3cc(C)n(C)c3C)C2=O)c1,-4,-6,-1,57*,-5,-3,77*,LYPLA2 ABPP=60*
CC(OC(=O)CC1CCCCC1)C(=O)Nc1ccc(F)cc1 (stereo not given),5,-6,1,-8,2,0,.,
CC(C)(C)C(=O)CSc1nc(N)cc(=O)[nH]1,1,-1,-3,-5,-2,-8,.,
COc1ccc(N2CCN(C(=O)CSc3ccc([N+](=O)[O-])cc3)CC2)cc1,0,2,-6,54*,-3,-13,49*,
CCCCNC(=O)Cn1cnc2sc(C)c(S(=O)(=O)N3CCN(c4ccccc4OC)CC3)c2c1=O,-2,0,1,-3,4,0,.,
O=c1[nH]cc(-c2ccc(Br)cc2)n1Cc1ccccc1,0,0,-3,-4,0,-1,.,
COc1ccc(OC)c(NC(=O)Cn2cc(C=O)c3ccccc32)c1,4,3,-1,1,2,2,.,
C1COC(NC(C2CC2)C2CC2)=N1,6,-4,-8,-2,-4,-1,.,
COc1ccc(C(=O)CCC(=O)N2CCN(c3ccc([N+](=O)[O-])cc3)CC2)cc1,-1,0,-1,29*,1,-4,19,
SMILES,GSTO1 counter,LYPLA1 inh,PME-1 primary,LYPLA2 counter,Fam108B inh,PAD4 FP inh,LYPLA2 confirm,others
Cc1ccccc1NC(=O)Cn1c([N+](=O)[O-])cnc1C,8,4,-2,18,6,4,.,
CC(C)NC(=O)NC(=O)COC(=O)c1cc(S(=O)(=O)N2CCCCC2)ccc1N1CCOCC1,1,1,0,27*,-1,2,24,
Cc1cc(Cl)c(S(=O)(=O)N2CCN(c3ccccc3)CC2)cc1OCC(N)=O,0,4,4,5,2,-1,.,
Cc1ccc(C(=O)O)cc1-c1ccc(/C=C2\SC(=O)N(CC(=O)Nc3ccccc3)C2=O)o1,-19,-4,-7,27*,-3,0,26*,
CC(C)(C)CC(C)(C)Nc1c(-c2ccc(O)cc2)nc2cnccn12,-2,2,-3,2,-2,2,.,
Cc1ccc(-c2noc(CCC(=O)N3CCN(c4cccc(C(F)(F)F)c4)CC3)n2)cc1,-6,0,-4,42*,3,-2,38*,
O=C(CCCC(=O)N1CCN(c2ccc([N+](=O)[O-])cc2)CC1)c1ccccc1,5,9,5,34*,2,5,33*,
Cc1ccccc1NC(=O)Cc1nc(COC(=O)c2cccc(O)c2)cs1,.,-6,-5,-10,.,1,.,
COc1ccc(N2CCN(C(=O)c3ccc(S(=O)(=O)NCc4ccco4)cc3)CC2)cc1,.,-4,0,32*,.,2,38*,
O=C(C1CCN(c2ncnc3c2nc2n3CCCCC2)CC1)N1CCN(c2ccc(F)cc2)CC1,1,2,1,40*,-1,-4,32*,
O=C(CNc1ccc(Br)cc1)Nc1ccc(S(=O)(=O)N2CCCC2)cc1,.,-6,4,29*,.,1,19,
O=C(CN1C(=O)S/C(=C\c2ccc(O)cc2)C1=O)c1ccccc1,7,-7,17,35*,-1,-2,33*,
C=C1CCC[C@]2(C)C[C@H]3OC(=O)C(CNCCN(CC)CC)[C@H]3CC12 (stereo not given in full),-3,2,-6,2,0,-7,.,
Cc1noc(C)c1CSCC(=O)N1CCN(c2ccc([N+](=O)[O-])cc2)CC1,-4,6,-2,28*,0,3,25,
CCc1ccc(C(=O)COC(=O)c2cc([N+](=O)[O-])ccc2NCCO)cc1,12,-3,7,27*,-1,-1,20,
CCC(C)(C(=O)NC1CCCCC1)N(CC1CCCO1)C(=O)Cc1cccs1 (stereo not given),-2,-2,8,2,1,3,.,

# Assay outcomes deposited in PubChem by The Scripps Research Institute Molecular Screening Center.
